Assay [1] concerns the target Lysosomal acid glucosylceramidase (Homo sapiens) (UniProt P04062). Kind of assay: Glucocerebrosidase-p2 (AID 348; in the data active means potency below about 10 µM; further: potency means the concentration at half of the fitted maximal effect). The following applies: purified GBA, blue fluorogenic substrate, 40 min. The method in brief:
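Normal human glucocerebrosidase (0.2 nM) with blue fluorogenic substrate (80 uM final) in citrate/phosphate pH 5.9 with 10mM sodium taurocholate, 0.01% tween-20; 40 min RT, NaOH/glycine stop; fluorescence Ex 365/Em 440; AC50 from a titration from 0.6 nM upwards.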

The target of assay [2] is Glucocorticoid receptor (Homo sapiens) (UniProt P04150). As to the kind of experiment: GR-GFP Redistribution (AID 450;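 active means compounds whose dose series gives a full or clear partial fitted curve of increased nuclear translocation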; further: potency means the concentration at half of the fitted maximal effect). The following applies: U2OS GR-GFP nuclear translocation, laser cytometry, 2 h.
Glucocorticoid receptor (Homo sapiens), sequence (P04150 whole entry, looked up, the tested form may be a part): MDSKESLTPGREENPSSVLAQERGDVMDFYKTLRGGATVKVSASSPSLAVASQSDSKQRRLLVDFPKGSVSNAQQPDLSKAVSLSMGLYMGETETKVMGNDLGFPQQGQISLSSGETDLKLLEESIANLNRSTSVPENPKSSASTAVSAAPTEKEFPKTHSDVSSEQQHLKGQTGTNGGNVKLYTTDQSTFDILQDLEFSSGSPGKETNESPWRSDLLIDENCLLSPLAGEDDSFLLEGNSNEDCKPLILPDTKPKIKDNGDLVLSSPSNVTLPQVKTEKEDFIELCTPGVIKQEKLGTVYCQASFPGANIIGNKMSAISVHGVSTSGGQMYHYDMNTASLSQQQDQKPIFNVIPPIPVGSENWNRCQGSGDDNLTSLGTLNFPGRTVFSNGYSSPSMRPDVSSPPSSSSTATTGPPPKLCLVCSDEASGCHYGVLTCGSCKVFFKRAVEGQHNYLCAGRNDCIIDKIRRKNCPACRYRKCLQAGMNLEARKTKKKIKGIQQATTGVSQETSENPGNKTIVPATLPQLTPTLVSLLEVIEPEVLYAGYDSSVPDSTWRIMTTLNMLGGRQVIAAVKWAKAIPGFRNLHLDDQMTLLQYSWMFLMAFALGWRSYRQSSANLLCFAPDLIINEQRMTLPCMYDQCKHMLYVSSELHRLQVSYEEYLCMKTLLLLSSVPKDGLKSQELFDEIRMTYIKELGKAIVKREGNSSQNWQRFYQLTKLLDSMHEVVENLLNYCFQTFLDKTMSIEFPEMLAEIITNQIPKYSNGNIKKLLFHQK
Assay [3] shares this target. As to the kind of experiment: GR-EFC Redistribution (AID 451; calls by dose curve; further: potency means the concentration at half of the fitted maximal effect). The following applies: CHO-K1 GR-EFC translocation, beta-gal luminescence, 2 h. The method in brief: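 Translocation of GR-ED fusion to nuclear EA restores b-gal, read by luminescence after 1 h room-temperature detection. Engineered CHO-K1 biosensor cells, 1,000/well, exposed 2 h at 37 C to titrations up to 46 uM final.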

The target in assay [4] is Mitogen-activated protein kinase 10 (Mus musculus) (UniProt Q61831). Kind of assay: JNK3 AlphaScreen Assay (AID 530; active means well fitted curve in either direction with a large enough effect, not every such curve was filed as active;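 further: kinase came from lysate of stimulated human HepG2 cells; signal reports phosphorylation of biotinylated GST-cJun 1-79 at Ser73 with 10 µM ATP; on the % scale 0 is the no-effect control and ±100 the full control effect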). The method in brief:
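qHTS titrations with 15 min compound pre-incubation before adding ATP (10 uM final). Read-out: AlphaScreen of Ser73-phosphorylated biotin-GST-cJun using HepG2 lysate JNK3 activated by IL-1β and TNFα.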
In general terms: Alpha assays give light when donor and acceptor beads are brought close together.

Assay [5] addresses 3',5'-cyclic-AMP phosphodiesterase 4B (Homo sapiens) (UniProt Q07343). Kind of assay: qHTS Assay for Inhibitors of PDE-IV (AID 607; active means well fitted activation curve with a large enough effect in the main read-out, with a control signal flat, not every such curve was filed as active; further: % of control where 0% means no effect). The method in brief: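 ACTOne HEK293 cells carry a modified cAMP-gated CNG channel and express endogenous PDE4; plated 1000 cells/well, compounds up to 22.9 uM final. Membrane-potential dye fluorescence (ex 535/em 590) was read; parental cells received 10 uM forskolin + 100 uM RO 20-1724.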
In general terms: Quantitative high-throughput screening tests each substance at several concentrations.

Assay [6] addresses Dual specificity protein kinase CLK4 (Homo sapiens) (UniProt Q9HAZ1). Kind of assay: qHTS Assay for Inhibitors of CDC-like Kinase 4 (ADP-FP Assay) (AID 1795).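 Further: recombinant human CLK4 phosphorylating RS repeat peptide at 1 µM ATP; on the % scale 0 is the no-effect control and ±100 the full control effect; nearly all actives have a fitted effect of over 60% in size.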 In outline:
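Kinase activity was measured as ADP production using Transcreener orange tracer (4 nM) and ADP antibody (1 ug/mL) fluorescence polarization, with ADP calculated from a calibration curve. The 1 h reaction contained 6.25 nM Clk4, 1 uM ATP and 100 uM RS peptide at pH 7.5 with Mg2+.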

Assay [7] addresses Ubiquitin carboxyl-terminal hydrolase 1 (Homo sapiens) (UniProt O94782). Kind of assay: Inhibitors of USP1/UAF1: Pilot qHTS (AID 504865).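 Further: rhodamine fluorescence freed from ubiquitin-rhodamine substrate followed over time; top concentration of the series differs between compounds; on the % scale 0 is the no-effect control and ±100 the full control effect; nearly all actives have a fitted effect of over 35% in size.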 In outline: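 Deubiquitinase activity followed as kinetic rhodamine fluorescence release from 150 nM Ub-Rho. 1 nM USP1/UAF1 with compound, after 15 min room-temperature preincubation, in HEPES pH 7.8 buffer containing TCEP, EDTA, BSA and Tween-20.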

Assay [8] in a line: Primary qHTS for small molecule stabilizers of the endoplasmic reticulum resident proteome: Secreted ER Calcium Modulated Protein (SERCaMP) assay (AID 1508630). Further: on the % scale 0 is the no-effect control and ±100 the full control effect. In outline:
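The SH-SY5Y reporter protocol was run at 3 concentrations up to 38.3 uM (primary) or 11 concentrations (follow-up): 16 h compound, 100 nM thapsigargin for 4 h, then extracellular luciferase luminescence.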

Assay [9] has as its target Rap guanine nucleotide exchange factor 3 (Homo sapiens) (UniProt O95398). As to the kind of experiment: Confirmatory qHTS for antagonist of cAMP-regulated guanine nucleotide exchange factor 3 (EPAC1) (AID 1645880).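 Further: plate controls were DMSO only for no effect and full effect of the ATA control for full effect; nearly all actives have a fitted effect of over 55% in size.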 The method in brief:
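Released BODIPY-GDP fluoresces less than Rap1-bound BODIPY-GDP; the signal is followed at 480/540 nm at 5-min intervals over 30 min, after 5 min at room temperature. Reactions contain 100 nM EPAC1, 250 nM RAP1B-BODIPY-GDP and 50 uM GDP; results are normalized to ATA and DMSO.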

The target is the same in assay [10]. Kind of assay: Confirmatory qHTS for agonist of cAMP-regulated guanine nucleotide exchange factor 3 (EPAC1) (AID 1645881).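 Further: EPAC1 catalysed release of BODIPY-GDP from Rap1B seen as fluorescence loss; nearly all actives have a fitted effect of over 75% in size.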
Assay [11] concerns the target Rap guanine nucleotide exchange factor 4 (Homo sapiens) (UniProt Q8WZA2). As to the kind of experiment: Confirmatory qHTS for agonist of cAMP-regulated guanine nucleotide exchange factor 4 (EPAC2) (AID 1645884).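 Further: nucleotide exchange releases bodipy-GDP from Rap1 and this lowers its fluorescence; on the % scale 0 is the no-effect control and ±100 the full control effect; nearly all actives have a fitted effect of over 65% in size.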
The target is the same in assay [12]. As to the kind of experiment: Confirmatory qHTS for antagonist of cAMP-regulated guanine nucleotide exchange factor 4 (EPAC2) (AID 1645885). Further: on the % scale 0 is the no-effect control and ±100 the full control effect; nearly all actives have a fitted effect of over 25% in size.
A short description of assay [13]: AP1 Signaling Pathway (AID 357; active means well fitted curve in either direction with a large enough effect, not every such curve was filed as active;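 further: ME-180 reporter cells stimulated with EGF at its EC50 level; on the % scale 0 is the no-effect control and ±100 the full control effect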). The following applies: ME-180 AP-1-bla reporter, EGF-induced, beta-lactamase ratio, 5 h; at 7.69 µM (top of the series) unless noted. In outline:
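Beta-lactamase reporter under AP-1 response element, ME-180 background. Stimulus: EC50 EGF. Compound exposure 5 h, 37 °C. Detection: CCF4, 2.5 h RT, 460/530 nm. Values: AC50 from titration.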

Assay [14] in a line: qHTS Assay for Lipid Storage Modulators (AID 1519; calls by dose curve). The following applies: Drosophila S3 cells, BODIPY lipid droplet/cell ratio, laser cytometry, cells loaded with oleic acid; for activity change, negative = inhibition: at 57.5 µM (top of the series). In outline: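 Cells seeded at 5,000 per well were treated with compounds over a concentration series and loaded with oleic acid (400 uM, as added). Lipid droplet fluorescence (488 nm excitation, 500-530 nm channel) was read by laser-scanning cytometry and normalized to 20 uM Triacsin C.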

For assay [15], the target named is Cytochrome P450 1A2 (Homo sapiens) (UniProt P05177). As to the kind of experiment: p450-cyp1a2 (AID 410; calls by dose curve; further: potency means the concentration at half of the fitted maximal effect). In outline:
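Luminescent demethylation readout: Luciferin-ME (100uM, equal to Km) turned over by 20nM CYP1A2 for 60 min at room temperature after NADPH regeneration addition, following 10 min compound preincubation. Normalization used 57 uM furafylline as full inhibition.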

Assay [16] in a line: Stat Signaling Pathway (AID 446; active means well fitted curve in either direction with a large enough effect, not every such curve was filed as active;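 further: ME-180 cervical cancer cells given 40 pM IL-6 alongside compound; SIE-controlled beta-lactamase reporter measured as 460/530 nm FRET emission ratio; on the % scale 0 is the no-effect control and ±100 the full control effect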). The following applies: ME-180 (cervical carcinoma) SIE beta-lactamase reporter, IL-6 stimulated, 5 h; at 7.69 µM (top of the series) unless noted. The method in brief:
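Compound effects on IL-6-induced STAT reporter activity were measured in ME-180 cells. After overnight culture, cells were co-treated with 40 pM IL-6 for 5 hrs before beta-lactamase substrate loading at room temperature.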

For assay [17], the target named is Cytochrome P450 3A4 (Homo sapiens) (UniProt P08684). As to the kind of experiment: qHTS Assay for Inhibitors and Substrates of Cytochrome P450 3A4 (AID 884). Further: potency means the concentration at half of the fitted maximal effect; nearly all actives have a fitted effect of over 50% in size. The method in brief: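 Luminescent readout of luciferin produced by CYP3A4 (20 nM) dealkylation of Luciferin-PPXE, 25 uM (its KM). NADPH-driven reaction ran 60 min at RT after 10 min compound preincubation; data scaled to 57 uM ketoconazole as 100% inhibition.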
Cytochrome P450 3A4 (Homo sapiens), sequence (P08684 whole entry, looked up): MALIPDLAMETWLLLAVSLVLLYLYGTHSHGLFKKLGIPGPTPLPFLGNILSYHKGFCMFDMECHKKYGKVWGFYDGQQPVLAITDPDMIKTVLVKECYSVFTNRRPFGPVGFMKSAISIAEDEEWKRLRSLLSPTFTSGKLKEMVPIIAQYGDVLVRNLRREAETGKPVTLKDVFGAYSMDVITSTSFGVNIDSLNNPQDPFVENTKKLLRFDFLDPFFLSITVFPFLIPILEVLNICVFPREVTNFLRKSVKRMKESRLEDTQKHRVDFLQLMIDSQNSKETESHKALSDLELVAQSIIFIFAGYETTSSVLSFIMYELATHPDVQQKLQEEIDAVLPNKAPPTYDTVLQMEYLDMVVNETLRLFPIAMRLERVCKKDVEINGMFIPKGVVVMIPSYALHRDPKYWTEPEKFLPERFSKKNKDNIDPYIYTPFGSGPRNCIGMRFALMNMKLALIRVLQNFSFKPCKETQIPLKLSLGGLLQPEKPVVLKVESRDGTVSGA

Assay [18] is described as follows: NFAT Signaling Pathway (AID 444; active means well fitted curve in either direction with a large enough effect, not every such curve was filed as active). The following applies: Jurkat NFAT-bla M1, carbachol, beta-lactamase ratio, 5 h; at 7.69 µM (top of the series) unless noted. The method in brief: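 Read-out: CCF4 FRET ratio (460 nm/530 nm) after 1 h RT dye loading, used for %activity and AC50 from titration series. Cells: Jurkat NFAT-β-lactamase/M1 line, treated with compound plus 1 uM carbachol for 5 h, 37 °C.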

For assay [19], the target named is Cytochrome P450 3A4 (Homo sapiens) (UniProt P08684). As to the kind of experiment: qHTS Assay for Activators of Cytochrome P450 3A4 (AID 885). Further: nearly all actives have a fitted effect of over 65% in size. In outline: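 CYP3A4 activity: Luciferin-PPXE O-dealkylation, 25uM substrate, 200mM KPO4, RT throughout. Read-out is luciferase luminescence; higher values reflect activation.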
Assay [20] in a line: Confirmation and Secondary Assay for Modulators of Hemoglobin Beta Chain Splicing at IVS2 654 locus (AID 910).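 Further: HeLa cells stably carrying EGFP split by mutant beta-globin IVS2-654 intron; per-well total GFP intensity by laser scanning cytometry after 2-day treatment; % of control where 0% means no effect.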 In outline:
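Readout: per-well total peak green fluorescence (488 nm ex, 500–520 nm em) from objects 5–250 µm, reflecting correct splicing of an EGFP-654 reporter. Compounds were applied for 2 days at 37 °C to overnight-plated HeLa EGFP-654 cells; controls were DMSO and 500 nM IVS2-654 PNA.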

The mark [21] stands for this setting: measured here: cell count channel max response.
[22] abbreviates: measured here: lipid channel max response.

Records with an inconclusive call do not appear. Calls of active or inactive are those of the source. Unless noted, the call rests on the fitted dose curve; in most records, active means well fitted curve in the direction sought with a large enough effect; inconclusive means small, poorly fitted or top-dose-only effect, or another doubt; inactive means no such curve, though single readings can be large; an effect the other way counts as inactive or inconclusive.

Ubiquitin carboxyl-terminal hydrolase 1 (Homo sapiens), sequence (O94782 whole entry, looked up): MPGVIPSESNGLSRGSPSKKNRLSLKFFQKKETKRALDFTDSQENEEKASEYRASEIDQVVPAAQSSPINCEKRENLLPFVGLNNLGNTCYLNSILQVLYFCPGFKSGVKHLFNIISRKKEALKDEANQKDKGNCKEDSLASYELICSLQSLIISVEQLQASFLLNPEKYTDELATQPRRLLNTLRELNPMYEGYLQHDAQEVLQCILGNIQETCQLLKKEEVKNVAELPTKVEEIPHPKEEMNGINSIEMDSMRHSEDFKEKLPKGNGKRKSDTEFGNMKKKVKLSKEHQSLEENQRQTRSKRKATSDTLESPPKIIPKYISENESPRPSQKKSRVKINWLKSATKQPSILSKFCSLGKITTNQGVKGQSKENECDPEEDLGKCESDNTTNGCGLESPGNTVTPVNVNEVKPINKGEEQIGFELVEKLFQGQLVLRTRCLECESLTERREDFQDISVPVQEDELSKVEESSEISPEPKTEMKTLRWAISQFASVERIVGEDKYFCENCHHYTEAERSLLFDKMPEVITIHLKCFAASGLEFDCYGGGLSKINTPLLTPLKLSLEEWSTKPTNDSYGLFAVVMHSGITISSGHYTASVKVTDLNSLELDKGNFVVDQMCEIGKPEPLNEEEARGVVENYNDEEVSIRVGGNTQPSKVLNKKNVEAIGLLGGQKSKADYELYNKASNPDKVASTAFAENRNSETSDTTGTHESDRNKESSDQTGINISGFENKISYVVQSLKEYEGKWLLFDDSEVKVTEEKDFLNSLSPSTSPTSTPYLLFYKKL
Dual specificity protein kinase CLK4 (Homo sapiens), sequence (Q9HAZ1 whole entry, looked up): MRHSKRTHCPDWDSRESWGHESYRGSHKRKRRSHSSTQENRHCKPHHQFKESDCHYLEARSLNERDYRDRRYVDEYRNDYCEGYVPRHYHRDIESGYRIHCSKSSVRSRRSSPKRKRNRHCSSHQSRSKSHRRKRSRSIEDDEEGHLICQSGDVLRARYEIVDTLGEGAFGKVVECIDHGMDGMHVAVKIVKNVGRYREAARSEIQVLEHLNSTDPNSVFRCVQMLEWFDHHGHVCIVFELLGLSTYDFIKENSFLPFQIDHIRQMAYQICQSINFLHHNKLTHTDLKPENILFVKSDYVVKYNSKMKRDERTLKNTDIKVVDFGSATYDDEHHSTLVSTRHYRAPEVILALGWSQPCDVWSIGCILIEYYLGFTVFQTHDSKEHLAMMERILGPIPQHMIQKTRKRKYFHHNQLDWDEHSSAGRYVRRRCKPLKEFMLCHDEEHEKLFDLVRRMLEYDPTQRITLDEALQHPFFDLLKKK
Cytochrome P450 1A2 (Homo sapiens), sequence (P05177 whole entry, looked up): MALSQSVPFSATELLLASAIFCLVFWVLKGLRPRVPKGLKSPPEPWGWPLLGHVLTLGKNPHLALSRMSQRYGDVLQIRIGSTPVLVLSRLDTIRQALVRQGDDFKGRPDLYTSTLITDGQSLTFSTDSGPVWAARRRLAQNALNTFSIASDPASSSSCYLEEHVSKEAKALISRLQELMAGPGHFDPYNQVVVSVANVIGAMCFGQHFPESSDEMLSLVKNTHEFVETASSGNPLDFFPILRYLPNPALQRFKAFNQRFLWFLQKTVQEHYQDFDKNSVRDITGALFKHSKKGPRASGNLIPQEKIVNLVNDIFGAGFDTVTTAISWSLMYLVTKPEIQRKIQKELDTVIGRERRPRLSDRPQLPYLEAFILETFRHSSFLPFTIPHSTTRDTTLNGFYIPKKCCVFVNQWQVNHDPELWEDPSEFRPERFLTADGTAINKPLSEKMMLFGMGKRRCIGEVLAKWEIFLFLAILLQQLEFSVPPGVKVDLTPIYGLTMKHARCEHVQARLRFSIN
Rap guanine nucleotide exchange factor 4 (Homo sapiens), sequence (Q8WZA2 whole entry, looked up): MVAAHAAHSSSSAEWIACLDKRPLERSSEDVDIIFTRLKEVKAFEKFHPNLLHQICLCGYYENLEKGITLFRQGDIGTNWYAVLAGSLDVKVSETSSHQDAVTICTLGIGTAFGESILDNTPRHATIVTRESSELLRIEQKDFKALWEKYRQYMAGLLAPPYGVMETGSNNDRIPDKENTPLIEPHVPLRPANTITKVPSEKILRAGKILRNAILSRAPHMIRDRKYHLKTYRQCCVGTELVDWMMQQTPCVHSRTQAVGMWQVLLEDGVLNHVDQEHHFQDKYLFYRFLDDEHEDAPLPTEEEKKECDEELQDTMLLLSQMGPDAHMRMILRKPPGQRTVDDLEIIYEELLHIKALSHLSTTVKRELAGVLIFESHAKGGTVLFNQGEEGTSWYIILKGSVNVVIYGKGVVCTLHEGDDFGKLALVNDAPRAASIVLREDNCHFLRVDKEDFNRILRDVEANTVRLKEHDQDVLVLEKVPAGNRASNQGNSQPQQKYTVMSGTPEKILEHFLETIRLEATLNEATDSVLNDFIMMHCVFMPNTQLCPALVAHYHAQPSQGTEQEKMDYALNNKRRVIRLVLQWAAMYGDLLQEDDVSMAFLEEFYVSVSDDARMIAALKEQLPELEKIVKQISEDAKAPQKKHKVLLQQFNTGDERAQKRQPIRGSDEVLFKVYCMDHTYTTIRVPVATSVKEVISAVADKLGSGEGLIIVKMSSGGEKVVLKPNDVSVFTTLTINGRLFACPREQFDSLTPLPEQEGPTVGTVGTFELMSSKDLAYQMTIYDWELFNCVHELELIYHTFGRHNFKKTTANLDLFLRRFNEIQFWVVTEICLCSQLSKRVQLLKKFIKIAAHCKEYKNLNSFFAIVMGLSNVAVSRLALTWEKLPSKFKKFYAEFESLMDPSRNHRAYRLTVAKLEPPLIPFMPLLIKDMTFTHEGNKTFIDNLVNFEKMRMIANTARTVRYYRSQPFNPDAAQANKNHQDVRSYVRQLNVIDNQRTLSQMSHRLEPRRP
Lysosomal acid glucosylceramidase (Homo sapiens), sequence (P04062 whole entry, looked up): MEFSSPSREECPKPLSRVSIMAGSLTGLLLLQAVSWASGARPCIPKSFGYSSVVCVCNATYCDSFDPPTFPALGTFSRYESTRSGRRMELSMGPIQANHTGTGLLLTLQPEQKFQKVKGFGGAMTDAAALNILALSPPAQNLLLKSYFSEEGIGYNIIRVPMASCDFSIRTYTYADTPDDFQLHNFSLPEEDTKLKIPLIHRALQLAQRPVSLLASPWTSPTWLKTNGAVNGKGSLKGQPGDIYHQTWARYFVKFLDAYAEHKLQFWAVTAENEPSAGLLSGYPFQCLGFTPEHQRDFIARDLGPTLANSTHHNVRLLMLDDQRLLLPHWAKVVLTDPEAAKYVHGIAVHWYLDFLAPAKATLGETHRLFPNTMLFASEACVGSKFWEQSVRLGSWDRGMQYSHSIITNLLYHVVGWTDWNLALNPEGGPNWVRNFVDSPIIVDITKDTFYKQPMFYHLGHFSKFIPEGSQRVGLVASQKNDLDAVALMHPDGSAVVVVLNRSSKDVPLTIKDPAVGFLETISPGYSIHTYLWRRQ

With `COc1cccc(Cn2c(=O)c(-c3ccc(F)cc3)nc3cnc(N4CCOCC4)nc32)c1`, the Potency in assay [1] is > 11.4 µM (inactive); in [2], > 9.22 µM (inactive); in [3], > 46 µM (inactive). The Potency entry in [4], in [5], in assay [6], in assay [7], in [9] and in [10] was “inactive” throughout. Moreover, the Potency result in [11] and in assay [12] was “inactive” each time. Besides, the result in assay [8] was inactive.

Turning to `Cc1noc(C)c1C(=O)N1CCC2(CC1)CN(c1ccccn1)C2`, the activity change, negative = inhibition was 23.5% (inactive) in assay [13] and 4.72% (inactive) in assay [14]. Further, in [3], the Potency is > 46 µM (inactive). In addition, the Potency entry in [4] and in [5] was “inactive” throughout. Further, the max response in assay [14] (setting [21]) was found to be 6.89%; in assay [14] (setting [22]) it was 15.4%. Further, the outcome in assay [8] was inactive.

For `COc1ccccc1CNc1nc(-c2ccc3c(c2)OCO3)nc2ccccc12`, in assay [13], the activity change, negative = inhibition was 24.7% (inactive). Further, the Potency is 0.631 µM (active) in assay [15], > 46 µM (inactive) in [2], > 46 µM (inactive) in [3] and 1.26 µM (active) in assay [17]. Besides, the activity, negative = inhibition in assay [16] was -8.69% (inactive). The Potency result in [4], in assay [5], in assay [6], in [7], in assay [9] and in [10] was “inactive” each time. The Potency result in assay [11] and in assay [12] was “inactive” each time. Besides, the result in [8] was inactive.

Turning to `Cn1cc(C(F)(F)F)nc1-c1ccc(OC[C@@H](O)CNCCOc2ccc(O)c(C(N)=O)c2)cc1`, the results for the activity change, negative = inhibition in assay [13], in assay [18] and in [14] were -8.84% [at 38 µM] (inactive), -4.88% [at 38 µM] (inactive) and 1.54% (inactive), respectively. Besides, the Potency in assay [2] and in [3] was > 46 µM (inactive) in each case. The Potency entry in [4] and in assay [5] was “inactive” in each case. Further, the max response in [14] (setting [21]) is -4.45%; in assay [14] (setting [22]), -2.61%. In addition, the outcome in [8] was inactive.

For `O=c1c(-c2ccc(Cl)cc2)nc2cncnc2n1Cc1ccccc1Cl`, the Potency in [1] was > 11.4 µM (inactive); in assay [15], 1.26 µM (active); in assay [2] it was > 9.22 µM (inactive); in assay [3], > 46 µM (inactive). Further, the activity change, negative = inhibition was 8.01% (inactive) in assay [13] and -29.5% (inactive) in assay [18]. Besides, the activity, negative = inhibition in assay [16] was 13% (inactive). Also, the Potency entry in [4], in assay [5], in assay [19], in assay [9], in assay [10] and in assay [11] was “inactive” each time. Also, in [12], the Potency result is “inactive”. For the same compound, the outcome in assay [8] was inactive.

For the compound `O=c1c(-c2cc(F)cc(F)c2)nc2cncnc2n1Cc1ccccc1Cl`, the Potency in assay [1] was > 11.4 µM (inactive); in [15], 5.01 µM (active); in assay [2] it was > 9.22 µM (inactive); in [3], > 46 µM (inactive). Further, the activity change, negative = inhibition in assay [13] is 5.85% (inactive); in [18], -19.2% (inactive). Also, the activity, negative = inhibition in assay [16] is -6.37% (inactive). In addition, the Potency entry in [4], in [5], in assay [19], in assay [6], in [7] and in [9] was “inactive” each time. Further, the Potency result in [10], in [11] and in [12] was “inactive” each time. The outcome in assay [8] was inactive.

`CS(=O)(=O)Nc1cccc(-c2ccc3ncnc(NCc4cccnc4)c3c2)c1`: the Potency in [15] was 0.316 µM (active); in assay [2], > 46 µM (inactive); in assay [3], > 46 µM (inactive); in [17], 0.398 µM (active). Moreover, the Potency entry in assay [4], in assay [5], in assay [19], in assay [20] and in [7] was “inactive” throughout. Moreover, the activity change, negative = inhibition in [14] was 10.4% (inactive). In addition, the max response in assay [14] (setting [21]) is 2.04%; in [14] (setting [22]), 13.1%. In assay [8], the result was inactive.

(Values after PubChem BioAssay (NCATS).)
